By inhibition is commonly meant the change of the read-out against control, counted positive when it falls.

In all, about 370,000 compounds went through this assay and about 3,100 (0.84%) were called active. For the sample, actives were picked, then their nearest neighbours and some compounds at random. Unmarked numbers belong to inactive results. Cut-off read from the data, not from the text of the source: active = inhibition above about 9.5%; inactive = the rest.

This passage reports inhibition results from PubChem BioAssay AID720700 (The Scripps Research Institute Molecular Screening Center, 2013).

Sequence of 1-phosphatidylinositol 4,5-bisphosphate phosphodiesterase gamma-1 (Homo sapiens) (P19174 whole entry, looked up): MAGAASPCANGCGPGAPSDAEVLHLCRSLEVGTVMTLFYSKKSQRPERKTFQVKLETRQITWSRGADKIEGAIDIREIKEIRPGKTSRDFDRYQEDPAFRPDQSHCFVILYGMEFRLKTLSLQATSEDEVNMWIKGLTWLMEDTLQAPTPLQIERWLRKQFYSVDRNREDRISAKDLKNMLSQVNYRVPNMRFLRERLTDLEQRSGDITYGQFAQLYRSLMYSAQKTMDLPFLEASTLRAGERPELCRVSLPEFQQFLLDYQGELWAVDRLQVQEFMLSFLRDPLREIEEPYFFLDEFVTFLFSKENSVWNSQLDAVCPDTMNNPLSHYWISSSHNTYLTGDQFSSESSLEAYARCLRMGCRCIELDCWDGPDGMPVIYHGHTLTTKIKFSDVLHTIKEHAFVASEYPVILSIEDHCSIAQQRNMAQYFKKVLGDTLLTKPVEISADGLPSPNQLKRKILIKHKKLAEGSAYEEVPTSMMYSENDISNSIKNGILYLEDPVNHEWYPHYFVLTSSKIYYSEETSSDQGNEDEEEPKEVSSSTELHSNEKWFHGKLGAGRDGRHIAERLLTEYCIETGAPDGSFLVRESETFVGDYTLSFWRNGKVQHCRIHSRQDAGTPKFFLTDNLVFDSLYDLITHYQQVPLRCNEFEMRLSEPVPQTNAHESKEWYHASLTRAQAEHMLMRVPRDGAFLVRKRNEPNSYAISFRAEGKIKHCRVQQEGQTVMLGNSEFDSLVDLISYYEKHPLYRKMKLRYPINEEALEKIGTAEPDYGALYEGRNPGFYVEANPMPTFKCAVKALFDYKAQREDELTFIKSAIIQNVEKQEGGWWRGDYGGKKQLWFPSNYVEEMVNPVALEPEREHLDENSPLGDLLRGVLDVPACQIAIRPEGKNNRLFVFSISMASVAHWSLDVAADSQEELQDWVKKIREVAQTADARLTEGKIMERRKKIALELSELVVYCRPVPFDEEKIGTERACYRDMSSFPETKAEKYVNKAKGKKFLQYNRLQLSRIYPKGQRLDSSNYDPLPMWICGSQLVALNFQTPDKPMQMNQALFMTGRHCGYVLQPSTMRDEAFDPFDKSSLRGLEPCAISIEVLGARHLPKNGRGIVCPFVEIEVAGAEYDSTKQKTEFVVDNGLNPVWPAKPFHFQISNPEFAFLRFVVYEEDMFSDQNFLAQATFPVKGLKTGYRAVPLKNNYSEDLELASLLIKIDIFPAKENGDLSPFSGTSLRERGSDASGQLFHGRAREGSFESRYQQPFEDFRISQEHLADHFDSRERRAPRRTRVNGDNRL

This experiment concerns the target 1-phosphatidylinositol 4,5-bisphosphate phosphodiesterase gamma-1 (Homo sapiens) (UniProt P19174). The experiment can be described thus: blockers of human PLCG1 activity – biochemical, fluorescence, purified enzyme, primary screen (AID 720700). As to conditions: purified PLC-gamma1, fluorogenic substrate, at 12.2 µM, stronger effect = higher value.
Take `CN(C(=O)CSc1nnc(N)s1)c1c(N)n(Cc2ccccc2)c(=O)[nH]c1=O`: the inhibition is -0.92%. Regarding `CSc1ccccc1NC(=O)Cc1ccc(Br)cc1`, the inhibition is 3.58%. For `O=C(NCC1COc2ccccc2O1)c1ccc(NC(=O)c2cc(F)ccc2F)cc1` (stereo unspecified) the value was -4.17%; for `C=CCN1C(=O)[C@@H](CC(=O)N2CCN(C(=O)c3ccco3)CC2)[C@]2(C(=O)OC)CCCCC=C12`, -0.31%. Regarding `O=C(CSc1nc2ccccc2n1Cc1ccccc1Cl)N/N=C\c1c[nH]c2ccccc12`, the inhibition is 1.37%. With `O=C(CCS(=O)(=O)c1ccccc1)Nc1ccc(Cl)c(Cl)c1`, the inhibition is -5.17%. For `CCOc1cc2[nH]c(=S)n(Cc3ccc(C(=O)N4CCN(C)CC4)cc3)c(=O)c2cc1OCC` the value was -0.53%; for `CCOC(=O)N1CCN(C(=O)C[C@@H]2C(=O)N(CCc3ccc(Cl)cc3)C3=CCCC[C@]32C(=O)OCC)CC1`, 2.91%.

On to `CCC(NC(=O)C1C2C=CC3(CN(Cc4ccccc4)C(=O)C13)O2)c1ccccc1` (stereo unspecified), for which the inhibition was -2%.

On to `Cc1[nH]c(C)c(S(=O)(=O)N2CCN(c3cccc(C(F)(F)F)c3)CC2)c1C(=O)N1CCCCC1`, for which the inhibition is 0.49%. The figure for `CCc1c(C)n([O-])c2c([n+]1=O)CCCCC2` is 11% (active).

Take `COc1ccc(NC(=O)CC2C(=O)NC3CCCCC3N2C(=O)c2ccc(F)cc2)cc1` (stereo unspecified): the inhibition is 0.91%.

`Cc1cc(C)c(NC(=O)CN2CCOCCOCCOCCOCC2)c(C)c1`: the inhibition is 14% (active). The figure for `Cc1c(C(C)c2ccccc2O)[nH]c2ccccc12` (stereo unspecified) is -4.04%.

For `COC(=O)[C@H](C(C)C)N(CCCc1cn(Cc2ccccc2)nn1)S(=O)(=O)c1ccc(F)cc1Br`, the inhibition was 0.35%. Regarding `O=C(c1ccc2c(c1)OCO2)N1CCNc2ccccc2C1`, the inhibition was 9.9% (active). Take `C[C@@H]1ON(C)[C@H]2C[C@H]3c4[nH]c5cccc(-c6ccc7c(c6)OCO7)c5c4CCN3C[C@@H]12`: the inhibition was -51.7%. The figure for `Cc1cccc(NC(=O)c2ccc3c(=O)n(CC4CCCO4)c(=S)[nH]c3c2)c1` (stereo unspecified) is 10.2% (active); for `COC(=O)[C@]12C[C@H](CC(=O)NCc3cccc4ccccc34)C(=O)N(CCc3ccc(OC)c(OC)c3)C1=C[C@H](C1CCCC1)O[C@@H]2C` it is 4.89%; for `O=C(CNCCO)NC12CC3CC(CC(C3)C1)C2` it is 9.27%. For `CC(C)N1CCCCC(NC(=O)C(C)(C)C)C1=O` (stereo unspecified) the value was -0.44%; for `CCC(=O)Nc1nc(OC)cc(OC)n1`, 2.37%; for `CCc1cc(C(=O)c2ccc(OC)cc2)c(NC(=O)CN2CCN(C)CC2)s1`, -5.73%. The figure for `CC[C@@H](CCC(=O)N(c1ccccc1)c1ccccc1)C1CC1` is -1.13%.

`COc1ccc2[nH]c3c(c2c1)CCN1C(=O)C(CC(=O)NCCc2ccccn2)C[C@H](C(=O)N2CCOCC2)[C@@]31C` (stereo partly specified): the inhibition is 0.01%.

As to `CN(CC(=O)Nc1ccccc1Cl)C(=O)COc1cccc2c1OC(C)(C)C2`, the inhibition is 11.8% (active). The figure for `O=C(Nc1ccc(Br)cc1)OCCN1C(=O)CCC12CCC(c1ccccc1)CC2` (stereo unspecified) is 4.23%; for `Oc1oc(-c2ccccc2Br)nc1/C=N/c1ccccn1` it is -17.6%. On to `O=C(Cn1cc(/C=N/NC(=O)c2cccc(C(F)(F)F)c2)c2ccccc21)Nc1ccc(F)cc1`, for which the inhibition is -0.8%. Take `CCc1ccccc1N(CC(=O)NCCSCc1ccco1)S(C)(=O)=O`: the inhibition was -1.22%. Take `CCCCNC(=O)C[C@@H]1C(=O)N(CCc2ccc(Cl)cc2)C2=CCCC[C@]21C(=O)OCC`: the inhibition is 1.96%. `CCOc1ccc(-n2c(SCC(=O)Nc3cc(C)c(NC(=O)c4ccccc4)cc3OC)nnc2-c2cccc(Cl)c2)cc1`: the inhibition was -13.8%. `COC(=O)[C@]12C[C@H](CC(=O)N3CCOCC3)C(=O)N(Cc3ccc(Cl)cc3Cl)C1=C[C@H](C(C)C)O[C@@H]2C1CC1`: the inhibition was -1.21%. The figure for `COC(=O)c1ccc(C23CC4(C2)[C@H](CN(Cc2cccnc2)[C@@H]4c2ccccc2)C3c2ccc(Cl)nc2)cc1` (stereo partly specified) is 2.06%; for `CCCCNc1ccc(C(=O)Nc2cccc(C)n2)cc1[N+](=O)[O-]` it is 16.8% (active); for `Cc1ccc(CN2CCCCC(NC(=O)C3CCCCC3)C2=O)cc1` (stereo unspecified) it is 7.08%. For `C(=C\c1ccccc1)/CSc1nnc(-c2cccnc2)n1Cc1ccco1` the value was -1.89%; for `C#CCN([C@H](C(=O)OC)C(C)CC)S(=O)(=O)c1ccccc1Br` (stereo partly specified), -0.23%; for `CC(=O)c1c(C)[nH]c(C(=O)OCC(=O)Nc2sc3c(c2C#N)CCCC3)c1C`, -7.9%. For `O=S(=O)(NCCCN1CCOCC1)c1ccc(F)c(Cl)c1` the value was -0.87%; for `CN[C@H]1C[C@H]2c3cc(N4CCOCC4)ccc3CCN2C[C@H]1[C@H](C)O`, -7.18%; for `O=C1c2ccccc2S(=O)(=O)N1Cc1c(F)cccc1Cl`, -1.51%. For the compound `CCC[C@H]1C(=O)CC[C@@]23CCCN2C(=O)CCC[C@@H]13`, the inhibition was -1.51%. For `O=S(=O)(c1ccc(F)cc1)N1CCN(C(=S)NC2CCCC2)CC1`, the inhibition is 10.9% (active).

`Nc1nnc(SCC(=O)OCc2ccc(Cl)c(Cl)c2)s1`: the inhibition was 10.9% (active). On to `CC(C)CNC(=O)OCc1cn(Cc2ccc(F)cc2)nn1`, for which the inhibition is -0.35%.

Take `CCCCC1S/C(=N/N=C/c2cccs2)NC1=O` (stereo unspecified): the inhibition is -0.02%. The figure for `O=C(CSc1nnc(-c2ccncc2)n1C1CCCCC1)Nc1ccccc1` is 10.2% (active); for `CN(C)S(=O)(=O)c1cccc(NC(=O)COC(=O)c2cc(=O)[nH]c(=O)[nH]2)c1` it is 5.81%.

For `COC(=O)CN1C(=O)C(O)=C(C(C)=O)C1c1ccc([N+](=O)[O-])cc1` (stereo unspecified), the inhibition is 10.5% (active). The figure for `Cc1cc(=O)[nH]c(SCC(=O)Nc2ccc(F)cc2F)n1` is 0.36%; for `COC(=O)c1ccc(CSc2nnc(N)s2)o1` it is -0.29%; for `CCN(CC(=O)Nc1ccc(C)c(S(=O)(=O)N(C)C)c1)Cc1ccccc1` it is 0.58%. Take `CCCCc1nc2ccccc2c(NC(=O)CN2CCN(C)CC2)c1CCC`: the inhibition is 31.4% (active). The figure for `COc1ccc(CCC(=O)OCC(=O)Nc2ccc(C)c(S(=O)(=O)N(C)C)c2)cc1` is -0.79%; for `CCOc1ccccc1NC(=O)COc1ccc(S(=O)(=O)N2CCCC2)cc1` it is -0.48%; for `O=C(NCCCc1ccccc1)[C@H](Cc1ccccc1)NC1(C(=O)NCCc2c[nH]c3ccccc23)CCC1` it is -0.08%.

Take `COC(=O)[C@]12C[C@H](CC(=O)N3CCN(C(=O)C4CC4)CC3)C(=O)N(CCC3=CCCCC3)C1=C[C@H](C(C)C)O[C@@H]2C1CC1`: the inhibition is -0.79%. For `CC(C)C(NC(=O)C1CCC(C(C)(C)C)CC1)C(=O)NCCCN1CCCCC1` (stereo unspecified) the value was 10.2% (active). The figure for `Cc1ccc(NC(=O)Nc2cc(C)nn2-c2ccccc2)cc1` is -1.85%. For `Cc1ccccc1NC(=O)C1CCN(c2ncccn2)CC1` the value was -3.53%; for `O=C(O)C1CCCCC1C(=O)N1CCN(S(=O)(=O)c2ccc(F)cc2)CC1` (stereo unspecified), 4.99%; for `COc1ccc(C2C(C(C)=O)=C(O)C(=O)N2c2nccs2)cc1` (stereo unspecified), -25.2%.

Take `COC(=O)c1cccc(Cn2ccc3ccc(-c4ccc5ccn(C(=O)c6ccccc6C)c5c4)cc32)c1`: the inhibition was -16.3%. Turning to `O=c1c2ccccc2c(-c2ccc(Br)cc2)nn1Cc1ccccc1`, the inhibition was -0.25%. The figure for `Cc1ccccc1NC(=O)Cn1nnc(-c2ccccc2F)n1` is 0.94%. For `CC(C)CNS(=O)(=O)CC1NCCc2ccccc21` (stereo unspecified) the value was 1.24%; for `Nn1cnnc1N/N=C/c1cc([N+](=O)[O-])c(Cl)cc1Cl`, 13.2% (active). Consider `COc1cc(/C=C/C(=O)n2cnc3ccccc32)cc(OC)c1OC`, for which the inhibition was -0.84%. For the compound `O=C(CCNS(=O)(=O)c1ccc(Br)cc1)NCC1CCCO1` (stereo unspecified), the inhibition is 12.3% (active).

As to `COc1ccc(C=C2CCC3C(CCCC34OCCO4)C2=O)cc1` (stereo unspecified), the inhibition was 3.51%. With `Nc1nc(NCC(=O)O)nc(N2CCCCCC2)c1[N+](=O)[O-]`, the inhibition is 9.71% (active). The figure for `CC(C)CNc1cccc2c1S(=O)(=O)N(Cc1cn(Cc3ccccc3C(F)(F)F)nn1)Cc1ccccc1O2` is -4.63%. On to `CCOC(=O)N1CCN(C(=O)C[C@H]2C[C@@]3(C(=O)OC)C(=C[C@H](C(C)(C)C)O[C@@H]3C)N(Cc3ccc(Cl)cc3Cl)C2=O)CC1`, for which the inhibition is -0.28%.

`CN1C(=O)c2cc(NS(C)(=O)=O)ccc2OC[C@@H]2O[C@@H](CC(=O)NCc3ccc(-c4ccccc4)cc3)CC[C@H]21`: the inhibition was -2.2%.

Turning to `COC(=O)c1ccccc1NC(=O)CSc1n[nH]c(-c2ccncc2)n1`, the inhibition is 1.06%. For the compound `Clc1ccc(C2[C@H]3CN(CC4CCCCC4)[C@H](c4ccccc4)C34CC2(c2cccnc2)C4)cn1` (stereo partly specified), the inhibition is 12.1% (active). The figure for `CN(CCO)c1cccc2c1S(=O)(=O)N(Cc1cn(Cc3ccc(C(F)(F)F)cc3)nn1)Cc1ccccc1O2` is -12.9%; for `COc1ccc(NC(=O)N2CCCC2C(=O)NCc2ccccc2Cl)cc1` (stereo unspecified) it is -0.63%; for `COc1cccc(CSc2nnc(-c3cccnc3)n2Cc2ccccc2)c1` it is -0.88%. For `CCOC(=O)Nc1ccc2c(c1)N(C(=O)CCCl)c1ccccc1[S@]2=O` the value was -0.45%; for `COc1ccc(/C(C)=N/N2CCOCC2)c(O)c1`, 15.9% (active). Take `COc1ccc(-n2c(SCC(=O)Nc3ccc4c(c3)OCCO4)nnc2-c2ccc(Cl)cc2)cc1`: the inhibition was 2.18%. Take `O=C(NC1CCC1)c1ccc(C#Cc2cccc(F)c2)c[n+]1[O-]`: the inhibition is -0.74%. Regarding `O=C(Nc1ccccc1Cl)/C(Cl)=C(\Cl)S(=O)c1ccccc1` (stereo unspecified), the inhibition was 12.4% (active). The figure for `O=C(NCc1cccs1)C1CCN(S(=O)(=O)c2ccccc2[N+](=O)[O-])CC1` is 3.22%.
